Drawing on PubChem BioAssay (NCI), this text covers growth inhibition for nine compounds.

The nature of assay [1]: NCI Yeast Anticancer Drug Screen. Data for the rad50 strain (AID 155).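 Also: 0% = growth of vehicle-only cultures of the same strain.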 The following applies: S. cerevisiae rad50 strain growth inhibition, active compounds read high. The procedure, abridged:
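Cells are treated with compound, grown, and their growth is then scored against vehicle-only cultures of the same repair-deficient yeast strain.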

A short description of assay [2]: NCI Yeast Anticancer Drug Screen. Data for the mec2-1 strain (AID 157). To be noted: S. cerevisiae mec2-1 strain, active compounds read high. The gist of the method:
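Test agents were screened against the mec2-1 yeast strain, with defined DNA repair or cell cycle alteration. Growth was scored as inhibition against vehicle-only controls.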

Assay [3] in a line: NCI Yeast Anticancer Drug Screen. Data for the sgs1 mgt1 strain (AID 161).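 Also: 0% = growth of cultures given vehicle only.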 To be noted: S. cerevisiae sgs1 mgt1 strain, active compounds read high. The procedure, abridged:
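Mutant yeast exposed to compound; growth scored against vehicle-only wells.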

Assay [4] can be described thus: NCI Yeast Anticancer Drug Screen. Data for the cln2 rad14 strain (AID 165).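 Also: 0% = growth equal to vehicle treated cultures.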 To be noted: S. cerevisiae cln2 rad14 strain, active compounds read high. The gist of the method: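 Growth of compound-exposed yeast (cln2 rad14 genotype) measured and expressed as inhibition relative to vehicle.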
Assay [5] in a line: NCI Yeast Anticancer Drug Screen. Data for the bub3 strain (AID 167). The following applies: S. cerevisiae bub3 mutant strain, active compounds read high. The procedure, abridged:
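Part of a panel of yeast mutants defective in DNA damage repair or cell cycle regulation. Each strain is grown with compound, and inhibition is calculated relative to solvent-treated cultures.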

Assay [6] can be described thus: NCI Yeast Anticancer Drug Screen. Data for the mlh1 rad18 strain (AID 175). The following applies: S. cerevisiae mlh1 rad18 strain growth inhibition, active compounds read high. The gist of the method:
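In this whole-cell yeast screen, a strain with altered DNA damage repair is challenged with compound, and its growth is measured against matched vehicle-treated controls.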

[7] abbreviates: at 5.0 µM (retest, dose inferred, filed as 0.5).
The mark [8] stands for this setting: at 50.0 µM (retest, dose inferred, filed as 5.0).

This is part of a sample that, as a whole, favours compounds with a hit. Of some 79,000 tested, about 15% had one in any assay. Unmarked numbers belong to inactive results. Activity calls are given as the source filed them. Rule as the data show it: active = growth inhibition above about 70%; inactive = the rest.

In the case of `CC1(C(Cl)(Cl)Cl)C=CC(O)(C#CC2(O)C=CC(C)(C(Cl)(Cl)Cl)C=C2)C=C1` (configuration not stated), the growth inhibition was 94% (active) in assay [1] (setting [7]); 7% in assay [1] (setting [8]); 94.5% (active) in assay [1] (at 50.0 µM); 91% (active) in assay [2] (setting [7]); 98% (active) in assay [2] (setting [8]); 98.2% (active) in assay [2] (at 50.0 µM). In addition, the growth inhibition in assay [3] (setting [7]) is 81% (active); in assay [3] (setting [8]), -7%; in assay [3] (at 50.0 µM) it was 98.3% (active); in assay [4] (setting [7]) it was 87% (active); in assay [4] (setting [8]) it was 97% (active); in assay [4] (at 50.0 µM), 95.7% (active). Also, the growth inhibition in assay [5] (setting [7]) was 98% (active); in assay [5] (setting [8]), 97% (active); in assay [5] (at 50.0 µM) it was 95.4% (active); in assay [6] (setting [7]), 93% (active); in assay [6] (setting [8]), 98% (active); in assay [6] (at 50.0 µM), 97.8% (active).
In the case of `O=C(Nc1ccccc1)Oc1c(Cl)c(Cl)c(Cl)c(Cl)c1Cl`, the growth inhibition was 19% in assay [1] (setting [7]); 98% (active) in assay [1] (setting [8]); 58.4% in assay [1] (at 50.0 µM); 13% in assay [2] (setting [7]); 99% (active) in assay [2] (setting [8]); 45.8% in assay [2] (at 50.0 µM). In addition, the growth inhibition in assay [3] (setting [7]) was 26%; in assay [3] (setting [8]), 99% (active); in assay [3] (at 50.0 µM), 55.7%; in assay [4] (setting [7]), 3%; in assay [4] (setting [8]), 99% (active); in assay [4] (at 50.0 µM) it was -20.8%. Besides, the growth inhibition was -2% in assay [5] (setting [7]); 99% (active) in assay [5] (setting [8]); 54.4% in assay [5] (at 50.0 µM); 6% in assay [6] (setting [7]); 98% (active) in assay [6] (setting [8]); 68.7% in assay [6] (at 50.0 µM).
For the compound `S=C(N/N=C/c1ccccn1)N1CCCCCC1`, the growth inhibition in assay [1] (setting [7]) is 99% (active); in assay [1] (setting [8]) it was 100% (active); in assay [1] (at 50.0 µM), 88.8% (active); in assay [2] (setting [7]) it was 98% (active); in assay [2] (setting [8]), 100% (active); in assay [2] (at 50.0 µM) it was 92.8% (active). The growth inhibition is 98% (active) in assay [3] (setting [7]); 99% (active) in assay [3] (setting [8]); 91.6% (active) in assay [3] (at 50.0 µM); 97% (active) in assay [4] (setting [7]); 100% (active) in assay [4] (setting [8]); 92.8% (active) in assay [4] (at 50.0 µM). The growth inhibition is 99% (active) in assay [5] (setting [7]); 100% (active) in assay [5] (setting [8]); 92.2% (active) in assay [5] (at 50.0 µM); 99% (active) in assay [6] (setting [7]); 99% (active) in assay [6] (setting [8]); 88.8% (active) in assay [6] (at 50.0 µM).
`Cn1c(C(C)(C)OC(=O)Oc2ccccc2)cnc1[N+](=O)[O-]`: the growth inhibition is 0% in assay [1] (setting [7]); 51% in assay [1] (setting [8]); 37.1% in assay [1] (at 50.0 µM); -1% in assay [2] (setting [7]); 24% in assay [2] (setting [8]); 16.8% in assay [2] (at 50.0 µM). The growth inhibition in assay [3] (setting [7]) was 3%; in assay [3] (setting [8]), 68%; in assay [3] (at 50.0 µM), 65.5%; in assay [4] (setting [7]), 4%; in assay [4] (setting [8]) it was 31%; in assay [4] (at 50.0 µM), 30.4%. For the same compound, the growth inhibition in assay [5] (setting [7]) was 0%; in assay [5] (setting [8]), 4%; in assay [5] (at 50.0 µM), 1.35%; in assay [6] (setting [7]), 9%; in assay [6] (setting [8]) it was 54%; in assay [6] (at 50.0 µM) it was 38.8%.
`CN(C)c1ccc2c(c1)Cc1cc(NC(=O)/C=C/C(=O)O)ccc1-2`: the growth inhibition was -31% in assay [1] (setting [7]); -21% in assay [1] (setting [8]); -6.7% in assay [1] (at 50.0 µM); -10% in assay [2] (setting [7]); -19% in assay [2] (setting [8]); -2.05% in assay [2] (at 50.0 µM). In addition, the growth inhibition in assay [3] (setting [7]) was -13%; in assay [3] (setting [8]) it was 12%; in assay [3] (at 50.0 µM) it was -8.55%; in assay [4] (setting [7]) it was -5%; in assay [4] (setting [8]), 6%; in assay [4] (at 50.0 µM), -5.6%. The growth inhibition in assay [5] (setting [7]) is 2%; in assay [5] (setting [8]), -3%; in assay [5] (at 50.0 µM) it was -10.7%; in assay [6] (setting [7]), -2%; in assay [6] (setting [8]), 7%; in assay [6] (at 50.0 µM), -4.7%.
Take `CCCCCC(CO)C(O)(C(F)(F)F)C(F)(F)F` (configuration not stated): the growth inhibition in assay [1] (setting [7]) is -23%; in assay [1] (setting [8]), -5%; in assay [1] (at 50.0 µM), 44.8%; in assay [2] (setting [7]), -26%; in assay [2] (setting [8]), 7%; in assay [2] (at 50.0 µM), 33.9%. Further, the growth inhibition in assay [3] (setting [7]) was 1%; in assay [3] (setting [8]), 9%; in assay [3] (at 50.0 µM), 65.4%; in assay [4] (setting [7]) it was 3%; in assay [4] (setting [8]) it was 15%; in assay [4] (at 50.0 µM) it was 47.4%. Besides, the growth inhibition is 0% in assay [5] (setting [7]); 11% in assay [5] (setting [8]); -30.4% in assay [5] (at 50.0 µM); -26% in assay [6] (setting [7]); -1% in assay [6] (setting [8]); 49.1% in assay [6] (at 50.0 µM).
Turning to `CCN(CC)c1ccc(SC#N)cc1`, the growth inhibition was 1% in assay [1] (setting [7]); 93% (active) in assay [1] (setting [8]); 91.2% (active) in assay [1] (at 50.0 µM); -39% in assay [2] (setting [7]); 94% (active) in assay [2] (setting [8]); 95.1% (active) in assay [2] (at 50.0 µM). For the same compound, the growth inhibition in assay [3] (setting [7]) is 0%; in assay [3] (setting [8]), 95% (active); in assay [3] (at 50.0 µM), 58%; in assay [4] (setting [7]), -3%; in assay [4] (setting [8]), 88% (active); in assay [4] (at 50.0 µM), 90.2% (active). For the same compound, the growth inhibition in assay [5] (setting [7]) was 10%; in assay [5] (setting [8]) it was 96% (active); in assay [5] (at 50.0 µM) it was 97.5% (active); in assay [6] (setting [7]) it was -3%; in assay [6] (setting [8]), 95% (active); in assay [6] (at 50.0 µM) it was 93.6% (active).
`Cc1ccc(C)c(N2C(=O)C(=O)C(c3nc4ccccc4o3)C(=O)C2=O)c1`: the growth inhibition in assay [1] (setting [7]) was 38%; in assay [1] (setting [8]) it was 98% (active); in assay [1] (at 50.0 µM), 99% (active); in assay [2] (setting [7]), 18%; in assay [2] (setting [8]) it was 99% (active); in assay [2] (at 50.0 µM) it was 99.3% (active). Moreover, the growth inhibition in assay [3] (setting [7]) was 30%; in assay [3] (setting [8]) it was 98% (active); in assay [3] (at 50.0 µM), 96.3% (active); in assay [4] (setting [7]) it was 30%; in assay [4] (setting [8]) it was 99% (active); in assay [4] (at 50.0 µM), 99% (active). For the same compound, the growth inhibition in assay [5] (setting [7]) was 13%; in assay [5] (setting [8]), 98% (active); in assay [5] (at 50.0 µM), 99.3% (active); in assay [6] (setting [7]), 15%; in assay [6] (setting [8]), 98% (active); in assay [6] (at 50.0 µM), 98.8% (active).
For `Cn1cc(NC(=O)c2cc(NC(=O)CCCCCCCC(=O)Nc3cc(C(=O)Nc4cc(C(=O)NCCC(=N)N)n(C)c4)n(C)c3)cn2C)cc1C(=O)NCCC(=N)N`, the growth inhibition in assay [1] (setting [7]) is 82% (active); in assay [1] (setting [8]) it was 96% (active); in assay [1] (at 50.0 µM), 86.8% (active); in assay [2] (setting [7]), 84% (active); in assay [2] (setting [8]), 98% (active); in assay [2] (at 50.0 µM) it was 89.8% (active). The growth inhibition in assay [3] (setting [7]) is 73% (active); in assay [3] (setting [8]), 98% (active); in assay [3] (at 50.0 µM), 90.2% (active); in assay [4] (setting [7]) it was 28%; in assay [4] (setting [8]) it was 91% (active); in assay [4] (at 50.0 µM), 82% (active). The growth inhibition is 88% (active) in assay [5] (setting [7]); 98% (active) in assay [5] (setting [8]); 88.2% (active) in assay [5] (at 50.0 µM); 85% (active) in assay [6] (setting [7]); 98% (active) in assay [6] (setting [8]); 88.8% (active) in assay [6] (at 50.0 µM).
